JMJD2A Tudor inh: blocks the human JMJD2A Tudor domain. AlphaScreen JMJD2A-Tudor / H3K4me3 peptide binding. Potency, µM (highest dose often 114 µM), for the others: at the highest dose activity change, negative = inhibition, hits mostly inhibitors. 390,000 tested, 4.4% active; note: potency is the fitted concentration of half-maximal effect; % is set by controls: 0 for no effect and ±100 for the full control effect; nearly all actives have a fitted effect of over 50% in size
HP1b chromo inh: HP1-beta chromodomain-methylated histone interaction inhibition; AlphaScreen HP1-beta / biotin-H3K9me3 peptide binding; Potency, µM (titrated, usually from 114 µM), for the others: at the top dose activity change, negative = inhibition, usual class: inhibitors; 390,000 tested, 0.56% active; note: potency is the fitted concentration of half-maximal effect; nearly all actives have a fitted effect of over 70% in size
Target sequence (P83916 whole entry, looked up): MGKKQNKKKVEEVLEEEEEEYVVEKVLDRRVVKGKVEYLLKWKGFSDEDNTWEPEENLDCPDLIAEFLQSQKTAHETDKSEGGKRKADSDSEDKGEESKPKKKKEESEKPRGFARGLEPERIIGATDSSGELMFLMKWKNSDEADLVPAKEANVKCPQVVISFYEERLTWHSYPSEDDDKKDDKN
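AlphaScreen: HP1-beta (50 nM) preformed 30 min with biotin-H3(1-18)K9me3 peptide (50 nM) in PBS pH 7.4, 0.01% Tween-20. Compound added for 30 min at RT, then streptavidin donor/nickel chelate acceptor beads (10 ug/mL) for 30 min.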
G9a block: inhibitors of human histone lysine methyltransferase G9a; Q96KQ7; G9a H3K9 monomethylation, AlphaScreen, 2 h; Potency, µM (highest dose often 102 µM), for inactives: at the top dose activity, negative = inhibition, actives largely listed as inhibitors; 350,000 tested, 8.8% active; note: potency is the fitted concentration of half-maximal effect; % is set by controls: 0 for no effect and ±100 for the full control effect; nearly all actives have a fitted effect of over 75% in size
Target sequence (Q96KQ7 913-1193 limits assumed): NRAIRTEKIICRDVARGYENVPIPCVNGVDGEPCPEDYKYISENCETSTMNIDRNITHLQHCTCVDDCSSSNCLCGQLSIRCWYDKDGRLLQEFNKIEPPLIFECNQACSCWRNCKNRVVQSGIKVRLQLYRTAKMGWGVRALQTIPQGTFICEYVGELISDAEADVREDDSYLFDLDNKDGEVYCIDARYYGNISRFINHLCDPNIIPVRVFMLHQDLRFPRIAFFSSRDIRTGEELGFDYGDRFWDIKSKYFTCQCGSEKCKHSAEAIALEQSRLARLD
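Step 1: enzyme (final 20 nM) with compound, 15 min RT. Step 2: substrate peptide 500 nM and SAM 20 uM, 2 h RT. Step 3: anti-H3K9me1 antibody and AlphaScreen beads, 10 min, then plate read.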
BAZ2B inh: blocks human BAZ2B | Q9UIF8 | AlphaScreen BAZ2B-H3K14Ac peptide displacement | Potency, µM (titrated, usually from 114 µM), for inactives: at the top dose activity change, negative = inhibition, actives largely listed as inhibitors | 360,000 tested, 4.4% active; note: potency is the fitted concentration of half-maximal effect; % is set by controls: 0 for no effect and ±100 for the full control effect; nearly all actives have a fitted effect of over 60% in size
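Inhibition is scored as reduced AlphaScreen emission. The BAZ2B/b-H3(5-23)K14Ac complex (50 nM each) in PBS pH 7.4, 0.01% Tween-20 meets compound (up to 110 uM) for 30 min at RT before bead addition.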
PLK1 PBD block: blocks phosphopeptide binding to human PLK1 polo-box domain | AID 720504 | P53350 | 360,000 tested, 2.8% active | Potency, µM, inactives show max response, negative = inhibition, hits mostly inhibitors | Plk1 PBD binding of FITC phosphopeptide, fluorescence polarization; note: potency is the fitted concentration of half-maximal effect; series mostly up to about 57 µM; % is set by controls: 0 for no effect and ±100 for the full control effect; nearly all actives have a fitted effect of over 65% in size
PI5P4Ka inh: PI5P4K alpha (human) kinase inhibition | PI5P4Kalpha enzyme, ADP-Glo luminescence, 60 min; stronger effect = lower value | 330,000 tested, 1.2% active | max response, % | P48426; active = max response of -50% or lower; inconclusive = between -30% and -50%; inactive = -30% or higher; note: value at the top dose of about 77 µM; % is set by controls: 0 for no effect and ±100 for the full control effect
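Quantitative HTS of the MLSMR library against PI5P4Kalpha with substrate. ATP added last at 5 microM final; room temperature, 60 minutes. Remaining ATP depleted, ADP converted and read as luminescence.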
An asterisk follows results filed as active; ? = inconclusive; . = not tested or not shown; ! = repeats disagree; [ ] = another dose, or the depositor's remark. Most compounds without a hit are left out; they make up all but 12% or so of the library. Unless noted, calls come from the whole dose curve; as a rule, active = well fitted curve in the direction sought with a large enough effect; inconclusive = small, poorly fitted or top-dose-only effect, or another doubt; inactive = no such curve, though single readings can be large; an effect the other way counts as inactive or inconclusive.

SMILES	JMJD2A Tudor inh	HP1b chromo inh	G9a block	BAZ2B inh	PLK1 PBD block	PI5P4Ka inh
COP(=O)(OC)OC=C(Cl)Cl	.	.	24%[59 µM]	.	.	.
CCC(C)n1c(O)c(C=NC(C)c2ccccc2)c(=O)[nH]c1=S (centres undefined)	?	9%	.	-22%	2%	1
O=c1[nH]c(=S)[nH]c(O)c1N=Nc1ccc(S(=O)(=O)N2CCc3ccccc32)cc1	-25%	-16%	-9%	-35%	0%	-58*
O=C1NC(=O)C2(Cc3ccccc3N3CCCC32)C(=O)N1Cc1ccccc1 (centres undefined)	-29%	33%	35µM*	1%	-22%	?
CC(C)[N+](C)(CCC(C(N)=O)(c1ccccc1)c1ccccc1)C(C)C	25µM*	?	-74%[2.33 µM]	-18%	?	?
CC(=O)[C@@H]1CC[C@@H]2[C@@H]3CCC4=CC(=O)CC[C@@]4(C)[C@H]3CC[C@]21C	.	.	22%[21.5 µM]	.	.	.
Cc1cc(/C=C2\C(=O)NC(=O)N(Cc3ccccc3)C2=O)c(C)n1C1CC1	?	16%	.	-14%	-14%	-7
Cn1c(O)c(C=NCCN2CCOCC2)c(=O)n(C)c1=S	-6%	5%	32µM*	?	-4%	-11
O=C(N/N=C/c1c(O)n(Cc2ccccc2)c(=O)[nH]c1=O)c1ccccc1O	?	12%	?	?	1%	-70*
CCN1CCN(Cc2cc(Br)cc(OC)c2O)CC1	-22%	25%	?	12%	1%	.
COC(=O)C(O)(c1ccc(NC(=S)NC(=O)c2ccc(Cl)cc2Cl)c(C)c1)C(F)(F)F (centres undefined)	79µM*	-20%	1%[59 µM]	-35%	21µM*	-12
COc1ccc(C(=O)O)cc1OC	-7%	20%	-58%[2.33 µM]	.	0%	9
CC[N+](C)(CC)CCOC(=O)C(O)(c1ccccc1)c1ccccc1	.	.	-37%[12.7 µM]	.	.	.
Clc1cccc(C2NCc3ccccc3-n3cccc32)c1 (centres undefined)	-6%[11.4 µM]	-21%	-6%	-34%	30µM*	8
O=C1OC(c2ccc(Br)cc2)=N/C1=C\N1CC2CC(C1)c1cccc(=O)n1C2 (centres undefined)	?	1%	-20%	?	-3%	-9
Cc1ccc(N2C(=O)/C(=C/N3CCN(C(=O)c4ccco4)CC3)C(=O)NC2=S)cc1C	-14%	5%	54%[12.7 µM]	-31%	24µM*	-27
C[Se]C[C@H](N)C(=O)O	.	.	0.63µM*	.	.	.
Oc1c(Br)cc(Br)cc1CN1CCN(Cc2ccccc2)CC1	20µM*	-9%	45µM*	79µM*	-6%	12
COc1ccccc1C(=O)Nc1ccc2nc(SCC(=O)N3CCCc4ccccc43)sc2c1	-16%	66%	-13%[59 µM]	-36%	.	.
O=[N+]([O-])c1ccc(-c2ccc(C=Nc3cccc4ccccc34)o2)cc1	16µM*	?	6.3µM*	40µM*	-12%	.
CN1C(=O)C(=Cc2c(OCc3cnc(Cl)s3)ccc3ccccc23)C(=O)N(C)C1=O	-2%	40%	?	?	4.7µM*	-24
Cc1ccc(NC(=O)CN2C(=O)CN=C(c3ccccc3)c3ccccc32)c(C)c1	1%	26%	-6%[59 µM]	.	.	.
Cc1ccc(-n2c(-c3nn(C)c(C)c3Cl)n[nH]c2=S)cc1	?	-15%	?	-31%	30µM*	10
S=C(Nc1ccc(Cl)cc1)N1CCOCC1	-6%	46%	.	.	-13%	-2
Cn1c(O)c(/C=C2\N=c3ccccc3=C2CCNC(=S)NC2CC2)c(=O)n(C)c1=O	-13%	11%	-116%[59 µM]	?	0.95µM*	3
SMILES	JMJD2A Tudor inh	HP1b chromo inh	G9a block	BAZ2B inh	PLK1 PBD block	PI5P4Ka inh
COc1ccc(/C=N/NC(=O)c2cccc([N+](=O)[O-])c2)cc1OC	-7%	43%	.	-15%	-10%	1
S=C(c1ccc(Cl)cc1)N1CCOCC1	-21%	-32%	11µM*	-2%	28µM*	.
Cc1ccc(N/N=C/C=C/c2ccco2)cc1	50µM*	?	.	.	-20%	2
CC1N=C(c2ccccc2Cl)c2cc(Br)ccc2NC1=O (centres undefined)	-1%	?	-9%	-2%	6%	0
O=C(Nc1cccc(F)c1)N1CC2(CCNCC2)C1	.	.	-6%[12.7 µM]	.	.	.
Cc1cc(N(C)C)ccc1N=Nc1ccc(N)cc1	20µM*	45µM*	.	.	8%	13
O=c1[nH]c(=O)n(Cc2ccccc2)c(O)c1/C=N/NCCO	56µM*	36%	50µM*	50µM*	-2%	-4
O=c1c2ccccc2nc(-c2ccccc2Cl)n1-c1cccc(O)c1	-17%	6%	18%	5%	-6%	2
O=C(CN1CCOCC1)c1ccc(Br)cc1	79µM*	22%	?	-16%	?	1
O=C(c1ccc(F)cc1)N1CCC2(CC1)OCCO2	-11%	14%	.	-6%	-14%	-1
Cn1cccc1/C=C1\C(=O)NC(=O)N(Cc2ccccc2Cl)C1=O	?	3%	45µM*	.	?	-69*
Cc1ccc(/C=C2\C(=O)NC(=O)N(CC3CCCO3)C2=O)s1 (centres undefined)	-23%	27%	?	?	4.7µM*	?
C[C@H]1O[C@H]1P(=O)(O)O	-14%	61%	21%	10%	-17%	-2
Cc1nn(-c2ccccc2)c(Cl)c1/C=N\NC(=O)c1cnccn1	-11%	45%	24%	-2%	-13%	-3
CCCC[N+]12CCC(CC1)C(=C(c1ccccc1)c1ccccc1)C2	?	?	10µM*	50µM*	?	-24
COc1ccccc1N1CCN(Cc2cccc(OC)c2O)CC1	?	15%	45µM*	50µM*	?	-1
Cc1cccc(-n2c(O)c(C)c(=O)[nH]c2=S)c1	-16%	33%	.	?	12µM*	?
O=c1[nH]c(=O)n(Cl)c(=O)n1Cl	.	.	18%[59 µM]	.	.	.
CC(C)n1c(O)c(C2c3cc(Cl)ccc3Oc3[nH]c(=O)n(C(C)C)c(=O)c32)c(=O)[nH]c1=O (centres undefined)	-16%	9%	4.5µM*	-24%	1.3µM*	?
CCN(CC)CCSc1nc2ccccc2c(=O)n1-c1ccc(Cl)cc1	-20%	-3%	2%[59 µM]	-23%	.	.
Cc1nc2cc(F)ccc2n1C1CCN(Cc2nnnn2CCc2ccccc2)CC1	-35%[57.1 µM]	-6%	-16%[59 µM]	56µM*	-7%	-12
CC(C)Cc1nc2cccnc2n1C1CCNCC1	-7%	15%	-30%[59 µM]	-5%	.	.
O=C1CC(N2CC2)C(=O)N1c1ccccc1 (centres undefined)	.	.	.	.	-16%	-5

Bioassay records (PubChem)
